# According to PubChem BioAssay (NCATS):
# Records with an inconclusive call do not appear. Activity calls are given as the source filed them. The call rests on the fitted dose curve; in most records, active means well fitted inhibition curve with a large enough effect; inconclusive means small, poorly fitted or top-dose-only effect; inactive means flat fitted curve, though single readings scatter. Where a SMILES comes first, the peptide text is derived from it. Bridges are numbered along the chain shown (N, C = ends). [ ]: non-standard residue; d: D form. hArg = N=C(N)NCCCC[C@H](N)C(=O)O; Mpa = O=C(O)CCS
# Tested on: MCC-26
# Assay: qHTS assay to identify novel small-molecules to repurpose for Merkel cell carcinoma treatment (AID 1296009); further: nearly all actives have a fitted effect of over 60% in size
# Conditions: MCC and control cell lines, CellTiter-Glo viability, 72 h; series mostly up to 46 µM
# Text: MCC is a rare and aggressive neuroendocrine skin cancer with limited treatment options. Approximately 80% of MCCs have the Merkel cell polyomavirus (MCPyV) DNA integrated into the host genome (virus-positive: VP-MCC) and viral oncogenes drive oncogenesis. The remaining MCCs are virus-negative (VN-MCC) and are caused by UV mutagenesis. To identify novel treatments for VP-MCC and/or VN-MCC we screened three VP-MCC cell lines (WAGA, MKL-1, MKL-2), three VN-MCC cell lines (MCC-13, MCC-26, UISO), and four immortalized, non-transformed control cell lines (HaCaT, HEK293T, CRL7250, NIH-3T3) against ~2,400 compounds in the NCGC Pharmaceutical Collection (NPC) and ~1,900 compounds in the Mechanism Interrogation PlatE (MiPE). Using cell viability as a readout (CellTiter-Glo assay) we found both overlapping and distinct drugs that can be repurposed for the treatment of VP-MCC and VN-MCC.
# A high-throughput screen was conducted in 1536-well white flat bottom plates (Corning) on a Kalypsys robotic system. Cell lines WAGA, MKL-1, MKL-2, MCC-13, MCC-26, UISO, HaCaT, HEK293T, CRL7250, and NIH-3T3 were screened against 2 small molecule annotated drug libraries NPC and MIPE in dose response (8 and 11 pt. respectively) measuring cell viability after 72 hours of incubation. […] A 1,536 pintool (Kalypsys) was used to transfer 23 nL of compound in DMSO to the 1,536-well assay plates. After 72 hr incubation at 37 degree celsius, 2.5 uL of CellTiter-Glo (Promega) was dispensed into each well using a BiorapTR. Plates were incubated at room temperature for 10 min, transferred to a ViewLux (PerkinElmer) and the luminescence was recorded using an exposure time of 2 seconds. Relative luminescence units (RLUs) were normalized to in-plate controls (no cells as a positive (cytotoxicity) control, DMSO as negative control) and the normalized data was processed using NCATS in-house software.
row,SMILES,outcome
1,CC(=O)N[C@@H](Cc1ccc(O)cc1)C(=O)O,inactive
2,CCCCCOC(=O)Nc1nc(=O)n([C@@H]2O[C@H](C)[C@@H](O)[C@H]2O)cc1F,inactive
3,Cc1c(C)c2c(c(C)c1OC(=O)c1cccnc1)CC[C@@](C)(CCC[C@H](C)CCC[C@H](C)CCCC(C)C)O2,inactive
4,NNc1nnc(NN)c2ccccc12,inactive
5,CCc1cccc(CC)c1NC(=O)CN(CC(=O)O)CC(=O)O,inactive
6,OCCN1C[C@H](O)[C@@H](O)[C@H](O)[C@H]1CO,inactive
7,O=C(O)COC(=O)Cc1ccccc1Nc1c(Cl)cccc1Cl,inactive
8,C/C=C/C(=O)N(CC)c1ccccc1C,inactive
9,CC[C@]12CCCN3CCc4c(n(c5ccccc45)[C@@](O)(C(=O)OC)C1)[C@@H]32,inactive
10,Cc1cccc(Nc2ccccc2C(=O)O)c1C,inactive
11,CNCc1ccccc1,inactive
12,Nc1ccc(S(=O)(=O)c2ccc(N)cc2)cc1,inactive
13,Cc1ccccc1N=Nc1ccc(N=Nc2c(O)ccc3ccccc23)c(C)c1,inactive
14,O=C(O)CCCCC1CCSS1 (stereo not given),inactive
15,Cc1c(I)c(=O)n(-c2ccccc2)n1C,inactive
16,CC(=O)Oc1cccc(O)c1,inactive
17,COc1ccc(NS(=O)(=O)c2ccc(N)cc2)nn1,inactive
18,O=C(O)CNC(=O)c1ccccc1I,inactive
19,CC(=O)Nc1cccc(O)c1,inactive
20,Nc1ncnc2c1ncn2[C@@H]1O[C@H](COP(=O)(O)O)[C@@H](O)[C@H]1O,inactive

row,SMILES,outcome
1,CC[N+](CC)(CC(=O)Nc1c(C)cccc1C)Cc1ccccc1,inactive
2,CCCNC(C)(C)COC(=O)c1ccccc1,inactive
3,Cc1[nH]c(C)c(Cl)c(=O)c1Cl,inactive
4,CCS(=O)(=O)CCn1c([N+](=O)[O-])cnc1C,inactive
5,CC(=O)NCc1c(I)c(NC(C)=O)c(I)c(C(=O)O)c1I,inactive
6,Cc1cc(O)cc(C)c1Cl,inactive
7,NC(=O)NC1NC(=O)NC1=O (stereo not given),inactive
8,C/C(=C(\CCO)SS/C(CCO)=C(\C)N(C=O)Cc1cnc(C)nc1N)N(C=O)Cc1cnc(C)nc1N,inactive
9,NC(=O)[C@@H]1CSSCCC(=O)N[C@@H](CCCCN=C(N)N)C(=O)NCC(=O)N[C@@H](CC(=O)O)C(=O)N[C@@H](Cc2c[nH]c3ccccc23)C(=O)N2CCC[C@H]2C(=O)N1 ([Mpa][hArg]GDWPC-NH2; disulfide 1-7),inactive
10,CCCCCC(C)N (stereo not given),inactive
11,CCCCCCCC(=O)OCC(O)CO (stereo not given),inactive
12,CCCCOC(=O)c1ccc(N)cc1,inactive
13,Cc1cc(NC(=O)C2=C(O)c3ccccc3S(=O)(=O)N2C)no1,inactive
14,Cc1onc(-c2ccccc2)c1-c1ccc(S(N)(=O)=O)cc1,inactive
15,NC(=O)N[C@@H](CCC(=O)O)C(=O)O,inactive
16,CC1(C)[C@@H](OC(=O)CCC(=O)O)CC[C@]2(C)[C@H]3C(=O)C=C4[C@@H]5C[C@@](C)(C(=O)O)CC[C@]5(C)CC[C@@]4(C)[C@]3(C)CC[C@@H]12,inactive
17,CN(C/C=C/C#CC(C)(C)C)Cc1cccc2ccccc12,inactive
18,O=c1[nH]c2cc(C(F)(F)F)c(N3CCOCC3)cc2n(CP(=O)(O)O)c1=O,inactive
19,O=C(O)c1cc(=O)c2ccccc2o1,inactive
20,Cc1cc(-n2nc3ccc(Cl)cc3n2)c(O)c(C(C)(C)C)c1,inactive
